Compounds without any hit were thinned out: in the full panel of roughly 83,000, 20% have a hit.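 The endpoint reported here, percent growth, reads 100 for growth as untreated, 0 for no net growth and -100 for all cells dead.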 Activity calls are given as the source filed them. How the source made its calls: active means growth percent below 10; inactive means the rest.
What was measured:
Assay in all cases: NCI-60 one-dose screen, 48 h (100 = growth as untreated, 0 = no growth, -100 = all killed)
Details in all cases: 10 µM unless noted
DU-145 prostate = system: DU-145 prostate
K-562 leukemia = system: K-562 leukemia
MALME-3M melanoma = system: MALME-3M melanoma
MDA-MB-231 breast = system: MDA-MB-231 breast
RXF 393 renal = system: RXF 393 renal
SF-268 CNS = system: SF-268 CNS
SF-295 CNS = system: SF-295 CNS
SF-539 CNS = system: SF-539 CNS
UACC-257 melanoma = system: UACC-257 melanoma
M14 melanoma = system: M14 melanoma

Measured: growth

N#Cc1ccccc1C#Cc1ccccc1C#Cc1ccc(OCCCCCCOc2ccc(C#Cc3ccccc3C#Cc3ccccc3C#N)cc2)cc1
inactive: DU-145 prostate 111% | K-562 leukemia 96.7% | MALME-3M melanoma 102% | MDA-MB-231 breast 88.5% | RXF 393 renal 97.7% | SF-268 CNS 115% | SF-295 CNS 106% | SF-539 CNS 97.6% | UACC-257 melanoma 103% | M14 melanoma 85.8%

COc1cnc2c(c1)C(=O)c1c-2n(CCCN2CCCC2)c(=O)c2cc(F)ccc12
active: DU-145 prostate -1.81% | K-562 leukemia -45.1% | MALME-3M melanoma -71.9% | RXF 393 renal -81% | SF-295 CNS -20.4% | SF-539 CNS -39.3% | UACC-257 melanoma -12.2% | M14 melanoma 2.05%
inactive: MDA-MB-231 breast 23% | SF-268 CNS 12.1%

Cc1ccc(/C=C/C(=O)c2ccc(F)cc2)s1
inactive: DU-145 prostate 90.8% | K-562 leukemia 38.1% | MALME-3M melanoma 78.9% | MDA-MB-231 breast 105% | RXF 393 renal 84.8% | SF-268 CNS 92.2% | SF-295 CNS 88.5% | SF-539 CNS 103% | UACC-257 melanoma 90.3% | M14 melanoma 95.1%

CCC(C)C1NC(=O)C(CCNCS(=O)(=O)O)NC(=O)C(NC(=O)C(CCNCS(=O)(=O)O)NC(=O)C(NC(=O)C(CCNCS(=O)(=O)O)NC(=O)CCCCC(C)C)C(C)O)CCNC(=O)C(C(C)O)NC(=O)C(CCNCS(=O)(=O)O)NC(=O)C(CCNCS(=O)(=O)O)NC(=O)C(C(C)CC)NC1=O (stereo not given)
inactive: DU-145 prostate 117% | K-562 leukemia 20.2% | MALME-3M melanoma 48.9% | MDA-MB-231 breast 51.9% | RXF 393 renal 47.4% | SF-268 CNS 72.9% | SF-295 CNS 86.6% | SF-539 CNS 27.3% | UACC-257 melanoma 84.3% | M14 melanoma 34.7%

C/C(=C\CCc1ccoc1)CC/C=C(\C)CCCN1CCSCC1
inactive: DU-145 prostate 92.9% | K-562 leukemia 56.6% | MALME-3M melanoma 104% | MDA-MB-231 breast 80% | RXF 393 renal 78.8% | SF-268 CNS 96.4% | SF-295 CNS 46.9% | SF-539 CNS 92.1% | UACC-257 melanoma 61.1% | M14 melanoma 81.6%

Cc1n(Cc2ccc3ccccc3c2)cc[n+]1Cc1ccc2ccccc2c1
inactive: DU-145 prostate 35.2% | K-562 leukemia 10.2% | SF-268 CNS 18.9% | SF-295 CNS 15.4%
active: MALME-3M melanoma -20.9% | MDA-MB-231 breast -24.3% | RXF 393 renal 3.41% | SF-539 CNS 5.68% | UACC-257 melanoma -28.5% | M14 melanoma -15.7%

COc1cc(C2CC(C3C(=O)N(C)C(=O)N(C)C3=O)=NN2c2cc(Cl)cc(Cl)c2)cc(OC)c1OC (stereo not given)
inactive: DU-145 prostate 107% | K-562 leukemia 88.4% | MALME-3M melanoma 89.1% | MDA-MB-231 breast 103% | RXF 393 renal 99.3% | SF-268 CNS 103% | SF-295 CNS 84.4% | SF-539 CNS 96% | UACC-257 melanoma 74.2% | M14 melanoma 89.3%

CCOc1cc(/C=C/C(=O)C(C(=O)/C=C/c2ccc(OC(=O)CNc3nnc(C)s3)c(OCC)c2)C(=O)CNc2nnc(C)s2)ccc1OC(=O)CNc1nnc(C)s1
inactive: UACC-257 melanoma 15.3%
active: DU-145 prostate -68.7% | K-562 leukemia -41.8% | MALME-3M melanoma -20.8% | MDA-MB-231 breast -36.9% | RXF 393 renal -78.5% | SF-268 CNS -16.4% | SF-295 CNS -24.7% | SF-539 CNS -54.5% | M14 melanoma -26.3%

COc1cc(C2CC(c3ccc(C)cc3)=NN2C=O)ccc1OCCN(C)C (stereo not given)
inactive: DU-145 prostate 105% | K-562 leukemia 83% | MALME-3M melanoma 83.1% | MDA-MB-231 breast 97.2% | RXF 393 renal 79.8% | SF-268 CNS 89.8% | SF-295 CNS 97.4% | SF-539 CNS 89.5% | UACC-257 melanoma 92.9% | M14 melanoma 96.8%

NC(=O)c1cc(Br)cc(Br)c1NS(=O)(=O)c1ccccc1
inactive: DU-145 prostate 110% | K-562 leukemia 122% | MALME-3M melanoma 94.1% | MDA-MB-231 breast 88.1% | RXF 393 renal 104% | SF-268 CNS 108% | SF-295 CNS 98.2% | SF-539 CNS 98.6% | UACC-257 melanoma 131% | M14 melanoma 101%

C=C1CC[C@@H]2[C@](C)(COC(C)=O)[C@H](OC(C)=O)CC[C@@]2(C)[C@@H]1CC(NCc1ccccc1)C1=CCOC1=O (stereo not given in full)
inactive: DU-145 prostate 67.2% | K-562 leukemia 24.7% | MALME-3M melanoma 77.1% | MDA-MB-231 breast 64.7% | RXF 393 renal 74.3% | SF-268 CNS 62.1% | SF-295 CNS 63.9% | SF-539 CNS 79.5% | UACC-257 melanoma 32.8% | M14 melanoma 42.1%

COc1cccc(/C=N\NC(=O)c2ccncc2)c1O
inactive: DU-145 prostate 51.7% | K-562 leukemia 71.2% | MALME-3M melanoma 68.3% | MDA-MB-231 breast 47.1% | RXF 393 renal 57.3% | SF-268 CNS 42.2% | SF-295 CNS 55.8% | SF-539 CNS 55.7% | UACC-257 melanoma 49.6% | M14 melanoma 34.4%

ICCC(c1ccccc1)(c1ccccc1)c1ccccc1
inactive: DU-145 prostate 79.1% | MDA-MB-231 breast 41.7% | RXF 393 renal 28.4% | SF-268 CNS 62.7% | SF-295 CNS 51.3% | SF-539 CNS 10.6%
active: K-562 leukemia -9.2% | MALME-3M melanoma -43.4% | UACC-257 melanoma -62.8% | M14 melanoma -76.2%

Reference: PubChem BioAssay (NCI)
